PubChem BioAssay AID1159580 (chemical genetic matrix, 2015)
Where “and” joins values, the source holds several entries; their conditions need not be identical. Equal values may be shown once. Out of some 5,500 compounds screened, about 2,000 (36%) were called active. About 18% were inconclusive and are not listed. No stated cut-off is given here; in the data, active means normalized growth mostly below about 0.91 (no sharp cut-off); inconclusive means no clear call, values can overlap the other calls; inactive means mostly above about 0.92. The list shows a part of the results.

Test: chemical genetic growth profiling, strain panel (AID 1159580);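 further: tested at 20 µM; growth read once vehicle control cultures reached saturation at 30 °C; 1 = growth at the plate median or of vehicle wells; lower values mean less growth of the strain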
Settings: growth OD

Measured: normalized growth

CNCCCN1c2ccccc2CCc2ccccc21
inactive: S. cerevisiae deletion strains, locus YKL009W, strain mrt4, active compounds read low 1 | S. cerevisiae deletion strains, locus YKL068W, active compounds read low 1 | S. cerevisiae deletion strains, locus YKL085W, strain MDH1 (second series), active compounds read low 1.04 | S. cerevisiae deletion strains, locus YKL085W, strain MDH1, active compounds read low 1.04 | S. cerevisiae deletion strains, locus YKL160W, strain elf1, active compounds read low 1.03 | S. cerevisiae deletion strains, locus YKL190W, strain CNB1, active compounds read low 1 | S. cerevisiae deletion strains, locus YKR001C, strain vps1, active compounds read low 0.997 | S. cerevisiae deletion strains, locus YKR026C, strain gcn3, active compounds read low 1.01 | S. cerevisiae deletion strains, locus YKR091W, strain srl3, active compounds read low 1.01 | S. cerevisiae deletion strains, locus YLL001W, strain dnm1, active compounds read low 1.03 | S. cerevisiae deletion strains, locus YLL026W, active compounds read low 1.03 | S. cerevisiae deletion strains, locus YLL041C, strain sdh2, active compounds read low 1.01 | S. cerevisiae deletion strains, locus YLR027C, strain aat2, active compounds read low 1.03 | S. cerevisiae deletion strains, locus YLR039C, strain RIC1, active compounds read low 1.22 | S. cerevisiae deletion strains, locus YLR058C, strain SHM2, active compounds read low 1.01 | S. cerevisiae deletion strains, locus YLR102C, strain apc9, active compounds read low 1 | S. cerevisiae deletion strains, locus YLR113W, strain HOG1, active compounds read low 1.02 | S. cerevisiae deletion strains, locus YLR221C, strain rsa3, active compounds read low 0.978 | S. cerevisiae deletion strains, locus YLR258W, strain gsy2, active compounds read low 1 | S. cerevisiae deletion strains, locus YLR262C, strain YPT6 (second series), active compounds read low 1.09 | S. cerevisiae deletion strains, locus YLR262C, strain YPT6, active compounds read low 1.16 | S. cerevisiae deletion strains, locus YLR268W, strain sec22, active compounds read low 0.988 | S. cerevisiae deletion strains, locus YLR320W, strain mms22, active compounds read low 0.987 | S. cerevisiae deletion strains, locus YLR330W, strain CHS5, active compounds read low 1.01 | S. cerevisiae deletion strains, locus YLR342W, strain FKS1 (second series), active compounds read low 0.997 | S. cerevisiae deletion strains, locus YLR342W, strain FKS1, active compounds read low 1.04 | S. cerevisiae deletion strains, locus YLR357W, strain rsc2, active compounds read low 0.985 | S. cerevisiae deletion strains, locus YLR370C, strain arc18, active compounds read low 1.02 | S. cerevisiae deletion strains, locus YLR371W, strain rom2, active compounds read low 0.988 | S. cerevisiae deletion strains, locus YLR384C, strain iki3, active compounds read low 1.01 | S. cerevisiae deletion strains, locus YLR418C, strain cdc73, active compounds read low 0.938 | S. cerevisiae deletion strains, locus YML016C, strain PPZ1, active compounds read low 0.997 | S. cerevisiae deletion strains, locus YML032C, strain rad52, active compounds read low 0.999 | S. cerevisiae deletion strains, locus YML120C, strain ndi1, active compounds read low 1.04 | S. cerevisiae deletion strains, locus YML124C, strain tub3, active compounds read low 1 | S. cerevisiae deletion strains, locus YMR058W, strain fet3, active compounds read low 1.02 | S. cerevisiae deletion strains, locus YMR078C, strain ctf18, active compounds read low 1 | S. cerevisiae deletion strains, locus YMR125W, strain sto1, active compounds read low 0.985 | S. cerevisiae deletion strains, locus YMR129W, active compounds read low 1.01 | S. cerevisiae deletion strains, locus YMR205C, strain PFK2, active compounds read low 1.04 | S. cerevisiae deletion strains, locus YMR223W, strain ubp8, active compounds read low 0.983 | S. cerevisiae deletion strains, locus YMR231W, strain pep5, active compounds read low 1.01 | S. cerevisiae deletion strains, locus YMR263W, strain SAP30, active compounds read low 0.997 | S. cerevisiae deletion strains, locus YMR307W, strain GAS1, active compounds read low 1.1 and 0.99 | S. cerevisiae deletion strains, locus YNL067W, strain RPL9B, active compounds read low 0.998 | S. cerevisiae deletion strains, locus YNL071W, strain lat1, active compounds read low 0.994 | S. cerevisiae deletion strains, locus YNL128W, strain TEP1, active compounds read low 1.02 | S. cerevisiae deletion strains, locus YNL153C, strain GIM3, active compounds read low 0.989 | S. cerevisiae deletion strains, locus YNL175C, strain NOP13, active compounds read low 1 | S. cerevisiae deletion strains, locus YNL183C, strain NPR1, active compounds read low 0.959 | S. cerevisiae deletion strains, locus YNL197C, strain WHI3, active compounds read low 1 | S. cerevisiae deletion strains, locus YNL209W, strain ssb2, active compounds read low 1 | S. cerevisiae deletion strains, locus YNL224C, strain SQS1, active compounds read low 0.998 | S. cerevisiae deletion strains, locus YNL233W, strain BNI4, active compounds read low 0.985 | S. cerevisiae deletion strains, locus YNL248C, strain rpa49, active compounds read low 0.995 | S. cerevisiae deletion strains, locus YNL250W, strain rad50, active compounds read low 1.01 | S. cerevisiae deletion strains, locus YNL271C, strain bni1, active compounds read low 0.998 | S. cerevisiae deletion strains, locus YNL298W, strain CLA4, active compounds read low 0.998 | S. cerevisiae deletion strains, locus YNL307C, strain MCK1, active compounds read low 1 | S. cerevisiae deletion strains, locus YNL322C, strain KRE1 (second series), active compounds read low 1.02 | S. cerevisiae deletion strains, locus YNL322C, strain KRE1, active compounds read low 1.01 and 0.993 | S. cerevisiae deletion strains, locus YNR049C, strain mso1, active compounds read low 1.01 | S. cerevisiae deletion strains, locus YNR052C, strain pop2, active compounds read low 1.01 | S. cerevisiae deletion strains, locus YOL012C, strain htz1 0.655 | S. cerevisiae deletion strains, locus YOL147C, strain pex11, active compounds read low 1 | S. cerevisiae deletion strains, locus YOR001W, strain rrp6, active compounds read low 1.02 | S. cerevisiae deletion strains, locus YOR061W, strain CKA2, active compounds read low 1.01 | S. cerevisiae deletion strains, locus YOR069W, strain VPS5, active compounds read low 1.01 | S. cerevisiae deletion strains, locus YOR070C, strain gyp1, active compounds read low 1.01 | S. cerevisiae deletion strains, locus YOR080W, strain dia2, active compounds read low 1.03 | S. cerevisiae deletion strains, locus YOR083W, strain WHI5 (second series), active compounds read low 1.03 | S. cerevisiae deletion strains, locus YOR083W, strain WHI5, active compounds read low 1.02 | S. cerevisiae deletion strains, locus YOR106W, strain vam3, active compounds read low 1.06 | S. cerevisiae deletion strains, locus YOR136W, strain idh2, active compounds read low 0.999 | S. cerevisiae deletion strains, locus YOR144C, strain elg1, active compounds read low 1 | S. cerevisiae deletion strains, locus YOR184W, strain ser1, active compounds read low 1.03 | S. cerevisiae deletion strains, locus YOR231W, strain MKK1, active compounds read low 1.01 | S. cerevisiae deletion strains, locus YOR265W, strain rbl2, active compounds read low 1.02 | S. cerevisiae deletion strains, locus YOR270C, strain vph1, active compounds read low 0.961 | S. cerevisiae deletion strains, locus YOR290C, strain snf2, active compounds read low 0.981 | S. cerevisiae deletion strains, locus YOR316C, strain cot1, active compounds read low 1.01 | S. cerevisiae deletion strains, locus YPL051W, strain arl3, active compounds read low 1.01 | S. cerevisiae deletion strains, locus YPL055C, strain LGE1, active compounds read low 0.96 | S. cerevisiae deletion strains, locus YPL078C, strain atp4, active compounds read low 1.05 | S. cerevisiae deletion strains, locus YPL106C, strain sse1, active compounds read low 1.04 | S. cerevisiae deletion strains, locus YPL240C, strain hsp82, active compounds read low 1.01 | S. cerevisiae deletion strains, locus YPL241C, strain CIN2, active compounds read low 1.01 and 0.994 | S. cerevisiae deletion strains, locus YPL256C, strain CLN2, active compounds read low 1.01 | S. cerevisiae deletion strains, locus YPR119W, strain clb2, active compounds read low 1 | S. cerevisiae deletion strains, locus YPR141C, strain kar3, active compounds read low 1 | S. cerevisiae deletion strains, locus YPR163C, strain tif3, active compounds read low 0.989 | S. cerevisiae deletion strains, locus YPR167C, strain met16, active compounds read low 1.01 | S. cerevisiae deletion strains, strain wtn01, active compounds read low 0.985 | S. cerevisiae strains, strain wild type, active compounds read low 1.01
